PubChem BioAssay (NCI)
This is part of a sample that, as a whole, favours compounds with a hit. Of some 79,000 tested, about 15% had one in any assay. No stated cut-off is given here; in the data, active means growth inhibition above about 70%; inactive means the rest.

Legend:
[1] = NCI Yeast Anticancer Drug Screen. Data for the rad50 strain (AID 155);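 further: 0% = growth of vehicle-only cultures of the same strain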; settings: S. cerevisiae rad50 strain growth inhibition, stronger effect = higher value; at 50.0 µM unless noted
Outline: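 A DNA repair-deficient yeast mutant serves as the test organism; compound-induced growth inhibition is calculated against vehicle-treated cells.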

[2] = NCI Yeast Anticancer Drug Screen. Data for the mec2-1 strain (AID 157); settings: S. cerevisiae mec2-1 strain, stronger effect = higher value; at 50.0 µM unless noted
Outline: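 Mutant yeast (mec2-1) grown with compound; growth inhibition relative to vehicle control reported.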

[3] = NCI Yeast Anticancer Drug Screen. Data for the sgs1 mgt1 strain (AID 161);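 further: 0% = growth of cultures given vehicle only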; settings: S. cerevisiae sgs1 mgt1 strain, stronger effect = higher value; at 50.0 µM unless noted
Outline: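 This yeast growth screen uses a strain with defined DNA-repair lesions; compound-treated growth is compared with vehicle-treated growth.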

[4] = NCI Yeast Anticancer Drug Screen. Data for the cln2 rad14 strain (AID 165);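 further: 0% = growth equal to vehicle treated cultures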; settings: S. cerevisiae cln2 rad14 strain, stronger effect = higher value; at 50.0 µM unless noted
Outline: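 Readout is yeast growth inhibition versus vehicle-treated controls, using a strain with cln2 and rad14 alterations exposed to compound.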

[5] = NCI Yeast Anticancer Drug Screen. Data for the bub3 strain (AID 167); settings: S. cerevisiae bub3 mutant strain, stronger effect = higher value; at 50.0 µM unless noted
Outline: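 Inhibition values come from growth of compound-treated mutant yeast normalised to vehicle-treated controls.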

[6] = NCI Yeast Anticancer Drug Screen. Data for the mlh1 rad18 strain (AID 175); settings: S. cerevisiae mlh1 rad18 strain growth inhibition, stronger effect = higher value; at 50.0 µM unless noted
Outline: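 Genetically defined yeast (DNA repair-deficient) exposed to compounds; growth inhibition determined relative to vehicle.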

Measured: growth inhibition

Cc1ccc(C(N)=O)cc1N=NN(C)C
inactive: [1] -25.8% | [2] -39.4% | [3] -56.9% | [4] 1.55% | [5] -16.6% | [6] -24.4%

CCN(CC)CCNc1c(OC)c(OC)cc2nccnc12
inactive: [1] 9.85% | [2] 9.7% | [3] 30.9% | [4] 2.85% | [5] 0.2% | [6] -1.75%

COC(=O)NC1C(OC(C)=O)C(OC(C)=O)C(COC(C)=O)OC1n1ccc(NC(C)=O)nc1=O (stereo not given)
inactive: [1] 8.65% | [2] 1.4% | [3] 5.9% | [4] 18.6% | [5] 0.15% | [6] 5.1%

CC(=O)OC1C(Br)CCCC1Br (stereo not given)
inactive: [1] -26% | [2] 4.25% | [3] 1.75% | [4] 1.9% | [5] 0.45% | [6] 15.8%

CSc1ccc(NC(=O)c2ccc(Cl)cc2)cc1
inactive: [1] -13.7% | [2] -6.05% | [3] -6.45% | [4] -22.7% | [5] 5.25% | [6] -3.35%
